Results published in PubChem BioAssay AID430 (Sanford-Burnham Center for Chemical Genomics, 2006).
Screen size: about 63,000 compounds; about 1,100 (1.7%) were called active. What follows is part of a selection rich in actives, with near analogues and random picks from the rest. Measured potencies and affinities stand elsewhere. Unmarked numbers belong to inactive results. No stated cut-off is given here; in the data, active means cytotoxicity above about 50%; inactive means the rest.

experiment: cytotoxicity in HPDE-C7 cells, cell-based, fluorescence, HTS (AID 430); conditions: HPDE-C7 pancreatic duct cells viability, at 10 µM, stronger effect = higher value;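 further: cells exposed to compound for 48 hours before viability readout; 0% = vehicle and 100% = reference cytotoxic drug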

| Structure (SMILES) | cytotoxicity |
| --- | --- |
| O=C(c1ccccc1F)N1CCN(S(=O)(=O)c2ccc(S(=O)(=O)N3CCCCC3)cc2)CC1 | -2.6% |
| Cc1ccc2nc(SCCC#N)nc(C)c2c1 | -10.1% |
| O=C(O)c1ccccc1NS(=O)(=O)c1cccc2cccnc12 | 21.6% |
| CCNC(=O)N1c2ccc(OC)cc2C(C)=CC1(C)C | 3.2% |
| CCOc1cc(C#N)c(NC(=O)c2ccco2)cc1OCC | 12.6% |
| CCc1c(C)nc2ncnn2c1NCCc1ccc(OC)c(OC)c1 | 4.7% |
| CCn1c(SCC(=O)N2CCN(c3ccc(Cl)cc3)CC2)nc2ccccc2c1=O | 2.2% |
| CCOc1ccc(C2CC(=O)c3c([nH]c(C(=O)OC)c3C)C2)cc1OC (stereo unspecified) | 2.6% |
| O=c1oc2cc(O)ccc2c2c1CCCC2 | 30.9% |
| Cc1cc(NCCN2CCOCC2)n2ncc(-c3ccc(Cl)cc3)c2n1 | 9.8% |
| COc1ccc(OC)c(-c2cc(C(=O)Nc3c(C)nn(Cc4ccc(Cl)cc4)c3C)no2)c1 | 17.1% |
| COc1ccc(C2C(C(=O)NCCN3CCOCC3)c3ccccc3C(=O)N2C)cc1OC (stereo unspecified) | -4.3% |
| CCCNC(=O)c1[nH]c(C)c(C(C)=O)c1C | 2% |
| O=C(c1ccc(COc2ccccc2Cl)o1)N1CCN(c2ccccc2)CC1 | -4.6% |
| Cc1cc(C(=O)Nc2nc3c(s2)CCCC3)cs1 | -5.9% |
| COc1cc(C)c(Br)cc1S(=O)(=O)N1CCOCC1 | -9.6% |
| Cn1ccnc1Sc1nnnn1-c1ccccc1 | -14.7% |
| CC(C)Sc1nc(NCc2ccco2)c2c3c(sc2n1)COC(C)(C)C3 | 83.4% (active) |
| Cc1cc(=O)n2[nH]c(C)c(-c3ccccc3)c2n1 | -5% |
| O=C(C1CCN(Cc2ccc(F)cc2)CC1)N(CCO)Cc1ccccc1 | 2.8% |
| COCCNC(=O)c1cc2c(=O)n3cccc(C)c3nc2n1C | 52.8% (active) |
| Cc1cc(-c2ccccc2)c(C#N)c(N)n1 | -14.3% |
| COc1ccc(CCNC(=O)C2CCCN(C(=O)N(C)C)C2)c(OC)c1 (stereo unspecified) | -5.4% |
| CN(C)/C=C1/Sc2ccccc2C1=O | -34.3% |

| Structure (SMILES) | cytotoxicity |
| --- | --- |
| Cc1ccc2c(c1)-c1c(ssc1=S)C(C)(C)N2C(=O)CSc1nncn1C | -1.2% |
| O=C(NCCc1ccccc1)C1CCCN1C(=O)Nc1ccc(F)cc1 (stereo unspecified) | -11.3% |
| COc1ccccc1OCc1nc2c3c(-c4ccccc4)c(-c4ccccc4)oc3ncn2n1 | 7.7% |
| COc1ccc(C2CC(=O)N3C(=C2C#N)SCC3(O)c2ccccc2)cc1 (stereo unspecified) | 10.4% |
| Cc1cc(C)cc(N2C(=O)C3C4C=CC(C4)C3C2=O)c1 (stereo unspecified) | -5.5% |
| COCCCn1c(=O)c2ccccc2c2ccccc2c1=O | -14.8% |
| CN1C(=O)C(O)(CC(=O)c2cccc(-n3cccc3)c2)c2ccccc21 (stereo unspecified) | -0.5% |
| Cc1ccc(Cl)cc1N1CCN(C(=O)c2cn(C)c(=O)c3c2c2ccccc2n3C)CC1 | 93.1% (active) |
| CC(C)CCNc1nc2c(c(=O)n(Cc3cccc(F)c3)c(=O)n2C)n1C | 35.2% |
| O=C(NCc1ccco1)C(c1cccs1)N(Cc1ccccc1)C(=O)Cn1nnc2ccccc21 (stereo unspecified) | 3.4% |
| COc1ccc(Cn2c(C)nc3oc4cc(OC)ccc4c(=O)c3c2=O)cc1 | -21% |
| CCN(C(=O)CSc1nnc(Cn2nnc3ccccc32)o1)c1nc(-c2ccccc2)cs1 | -7.6% |
| C=CCNc1oc(Cc2cccc3ccccc23)nc1C#N | -12% |
| COc1cc(NS(=O)(=O)c2ccc(C)cc2)c2ncccc2c1 | 57.2% (active) |
| Cc1ccc(CCNC(=O)C2CCCN(S(=O)(=O)c3cnc[nH]3)C2)cc1 (stereo unspecified) | -8.4% |
| N=c1n(CC(=O)O)c2ccccc2n1Cc1ccccc1Cl | -13.9% |
| O=C(CC(SCCO)c1ccc2c(c1)OCO2)c1ccco1 (stereo unspecified) | 1.4% |
| CCN(c1cccc(C)c1)S(=O)(=O)c1ccc2c(c1)CCN2C(C)=O | 46.6% |
| CC1=C(C(=O)OCc2ccccc2)C(c2ccc(C)o2)C2=C(CCCC2=O)N1 (stereo unspecified) | 54.4% (active) |
| CCn1c(N)c(C(=O)NCc2ccco2)sc1=S | -6.5% |
| O=c1c(C=NCCCn2ccnc2)c(-c2ccccc2)[nH]n1-c1nc2ccccc2s1 | 57.5% (active) |
| COc1cc(S(=O)(=O)N2CCCCC2)ccc1NC(=O)c1ccc(F)cc1 | -7.1% |
| COc1ccccc1C(=O)Nc1nnc(-c2ccc(F)cc2)o1 | 4.1% |
| CCOC(=O)C1=C(C)NC(SCc2cc(=O)[nH][nH]2)=C(C#N)C1c1cccs1 (stereo unspecified) | 37.1% |

| Structure (SMILES) | cytotoxicity |
| --- | --- |
| NC(=O)c1cc(-c2ccccc2)nc(N2CCOCC2)n1 | 11.3% |
| CCC(=O)Nc1nc2c(OC)ccc(C)c2s1 | 4% |
| CCn1c2c(c3cc(Cl)ccc31)CCCC2=O | -0.8% |
| Clc1cc(Cl)c2nc(N3CCCCC3)sc2c1 | -1.2% |
| N#CC1=C(SCC(=O)c2ccccc2)NC2=C(C(=O)CCC2)C1c1ccco1 (stereo unspecified) | 54.3% (active) |
| COc1ccccc1CN1C(=O)CCC1(C)C(=O)NC1CCCCCC1 (stereo unspecified) | -12.9% |
| Cc1nc2sc(C(c3cccs3)N3CCC(C(N)=O)CC3)c(O)n2n1 (stereo unspecified) | -20.4% |
| CCCCCOC(=O)c1[nH]c2c(c1C)C(=O)CC(c1ccco1)C2 (stereo unspecified) | 68.9% (active) |
| O=C(NC1CCS(=O)(=O)C1)c1ccccc1C(=O)c1ccccc1 (stereo unspecified) | -4.3% |
| Cc1ccc(-c2nn(CC(=O)NCCN3CCOCC3)c(=O)c3ccccc23)cc1 | 0.5% |
| O=C(NC1CCCCC1)c1ccc(CS(=O)(=O)Cc2ccccc2F)o1 | -6.3% |
| CN(C)CCN(Cc1ccccc1)c1ccnc(N(C)C)c1C#N | -24.4% |
| O=c1[nH]c(CN2CCc3ccccc3C2)nc2ccccc12 | 3.3% |
| O=C(Nc1ccccn1)c1ccc2ccccc2n1 | -1.6% |
| COc1ccc(-c2nnc3sc(-c4cccs4)nn23)cc1OC | 20.2% |
| CCOC(=O)c1cnn2c(C)cc(-c3ccc(F)cc3)nc12 | -7.6% |
| COC(=O)CSc1nc(-c2cccs2)ccc1C#N | 29.9% |
| Oc1ccc(N=Cc2ccc(O)c(O)c2)cc1 | 18% |
| [O-][N+]12CCN(CC1)c1ccccc12 | -14.6% |
| O=C(CSc1nnc(-c2cccs2)o1)N1CCCc2ccccc21 | -17.8% |
| Cc1ccc(-c2nsc3c(N4CCN(C(=O)c5ccco5)CC4)ncnc23)cc1 | -21.7% |
| O=C(Nc1ccc(Cl)cc1)c1cc2nc(-c3ccco3)cc(C(F)(F)F)n2n1 | 66.2% (active) |
| Nc1nc(-c2ccccc2)cc(C(F)(F)F)n1 | -0.7% |
| CCN(CC)CCCN(Cc1cc2cc3c(cc2[nH]c1=O)OCCO3)C(=O)Nc1ccc(F)cc1 | 0.9% |

| Structure (SMILES) | cytotoxicity |
| --- | --- |
| COC(=O)COc1ccc(S(=O)(=O)Nc2cc(OC)ccc2OC)cc1 | -2.9% |
| Cc1cc2ccccc2n1CCNC(=O)c1ccc(S(=O)(=O)N2CCOCC2)cc1 | -3.1% |
| Cc1nc(NCc2ccco2)c(C#N)c2c1COC(C)(C)C2 | -17.6% |
| Cc1ccc2nc(N3CCC(C(=O)O)CC3)nc(-c3ccccc3)c2c1 | -3.3% |
| Cc1cc(C)c2ccc(C)[n+]([O-])c2c1O | -4.9% |
| CCCCc1cc(=O)oc2cc(C)c(CN3CCCC3)c(O)c12 | -12.4% |
| CCC(C)(C)n1nnnc1C(c1ccccc1F)N1CCC(C(N)=O)CC1 (stereo unspecified) | 56.3% (active) |
| O=C(CCc1nc2ccccc2[nH]1)Nc1ccccc1 | -8.6% |
| CCC1C(O)=C(c2ccccn2)C(=N)N1c1ccccc1 (stereo unspecified) | 0.3% |
| Cc1ccccc1Cc1c(C)nc2c(C(=O)N3CCN(Cc4ccc5c(c4)OCO5)CC3)cnn2c1C | -6.7% |
| CCCn1c(SCC(=O)Nc2ccc3c(c2)OCO3)nc2c1c(=O)n(C)c(=O)n2C | -4.6% |
| CS(=O)(=O)N(CC(=O)NCc1ccco1)Cc1ccc(Cl)cc1 | -9.3% |
| COc1ccc(CCN2CC(C#N)=C3c4cc(OC)c(OC)cc4CCN3C2)cc1OC | -1.5% |
| C=CCn1c(SCC(=O)NC(=O)NCc2ccco2)nc2sc(C)c(C)c2c1=O | -0.5% |
| CC(=O)Nc1ccc(S(=O)(=O)c2ccc(N)cc2)cc1 | -11% |
| Cc1cccc(S(=O)(=O)c2c(N)n(/N=C/c3ccco3)c3nc4ccccc4nc23)c1 | 26.6% |
| COc1ccccc1-n1c(=O)[nH]c2c(C(N)=O)nc(-c3cccnc3)nc21 | 20.4% |
| O=C(c1cccc(OC(F)F)c1)N1CCN(c2ncccn2)CC1 | -14.1% |
| Cc1nc2ccccc2c(=O)n1/N=C/c1c(O)ccc2oc3c(c12)CCCC3 | 63% (active) |
| CCOc1ccc(N(CC(N)=O)S(=O)(=O)c2ccc(F)cc2)cc1 | -0.6% |
| COc1cc(C2C(C(=O)c3ccc(C)o3)=C(O)C(=O)N2c2cc(C)on2)ccc1O (stereo unspecified) | -0.7% |
| c1ccc(C(CN2CCOCC2)c2ccccc2)cc1 | -12% |
| c1ccc2oc(SCc3nc4ccccc4s3)nc2c1 | 8.6% |
| Cc1[nH]nc2c1C(C1CC=CCC1)C(C#N)=C(N)O2 (stereo unspecified) | 0.7% |
